Whole data set: some 18,000 sequences, median “log2 normalized intensity” near 0.36, cut for the highest 2% near 7.3. This is one part of a sample in which the highest values are shown more often than they occur.
The sequences below were run against T1, HNF4alpha8 (COS-7 nuclear extract) (Homo sapiens, UniProt P41235-5 1-452) (assay: protein-binding microarray; COS-7 nuclear extract on double-stranded Agilent 4x180k PBM; binding buffer, salt, pH and temperature not given in the material; high values mean tight binding). Details: chain copies: 2; label: 3' end of strand 1 on the slide; dsDNA, one strand shown.
T1 sequence: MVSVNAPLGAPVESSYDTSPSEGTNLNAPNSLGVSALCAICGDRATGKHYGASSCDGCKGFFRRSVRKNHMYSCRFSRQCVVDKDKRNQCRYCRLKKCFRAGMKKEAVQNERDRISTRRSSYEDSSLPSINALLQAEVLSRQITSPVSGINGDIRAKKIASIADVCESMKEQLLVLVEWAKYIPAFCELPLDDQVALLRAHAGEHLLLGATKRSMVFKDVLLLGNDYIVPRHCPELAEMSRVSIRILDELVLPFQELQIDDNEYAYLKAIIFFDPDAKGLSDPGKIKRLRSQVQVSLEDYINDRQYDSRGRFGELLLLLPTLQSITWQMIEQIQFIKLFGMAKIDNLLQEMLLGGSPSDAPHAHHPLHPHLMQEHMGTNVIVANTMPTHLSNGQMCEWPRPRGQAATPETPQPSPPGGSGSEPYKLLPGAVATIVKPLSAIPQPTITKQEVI
How it was run: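 Binding signal was defined as the normalized, background-corrected gProcessedSignal reported by Agilent software. It came from nuclear extracts of COS-7 cells transiently transfected with a human HNF4α isoform expression vector, applied to a custom Agilent SurePrint G3 4x180k array. That array held ~44,000 test sequences in quadruplicate as double-stranded ~60-nt oligonucleotides, and bound HNF4α was imaged at 2-µm resolution on an Agilent G2565CA scanner.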

| Sequence | binding signal |
| --- | --- |
| ACATCTTGATTTAGCCCAGTGAGACCCATTGCCTAGGGAGATTAGAGTATCGGTCGA | 0.922 log2 normalized intensity |
| GGCGTGGACTTCGCTCCGCCGCTAGGTGGCGCCTAGGGAGATTAGAGTATCGGTCGA | 3.13 log2 normalized intensity |
| CTCCTGGACTTTGGTCTCATGGGCCTAAACGCCTAGGGAGATTAGAGTATCGGTCGA | 5.27 log2 normalized intensity |
| ACAGTAGACTTTTTTTTTCTTAATTGCCCTGCCTAGGGAGATTAGAGTATCGGTCGA | 3.18 log2 normalized intensity |
| AGATCCATTGCATGTGCATTTCACAATAGGGCCTAGGGAGATTAGAGTATCGGTCGA | 0.639 log2 normalized intensity |
| GGCGGCTAGTGTACAGGTGACCTTTGGAATGCCTAGGGAGATTAGAGTATCGGTCGA | 9.41 log2 normalized intensity |
| CGTGGGCATGCCTCCCAGAGCATTGTTTATGCCTAGGGAGATTAGAGTATCGGTCGA | -0.764 log2 normalized intensity |
| ATTGTGATTCCTGTGATACCTTCTTTGCCTGCCTAGGGAGATTAGAGTATCGGTCGA | 0.781 log2 normalized intensity |
| TCCAAAATACGACCTTTGGACAGGGTGACGGCCTAGGGAGATTAGAGTATCGGTCGA | 7.56 log2 normalized intensity |
| GAGGCCAGTTTGACCTTTGCATTCTTACCCGCCTAGGGAGATTAGAGTATCGGTCGA | 7.03 log2 normalized intensity |
| GGAATGACCTTTGATATTTGTGCCTAGTGGGCCTAGGGAGATTAGAGTATCGGTCGA | 5.39 log2 normalized intensity |
| GAGGAGTGAGAACAGACAAAATTAAGTGATGCCTAGGGAGATTAGAGTATCGGTCGA | -0.842 log2 normalized intensity |
| TTGCCCTTCTTGGATGCCCTTCCCTAACCCGCCTAGGGAGATTAGAGTATCGGTCGA | 3.04 log2 normalized intensity |
| GTGACTCTAGGAACCTTTCTCCATACCTCTGCCTAGGGAGATTAGAGTATCGGTCGA | -0.874 log2 normalized intensity |
| ACCTTTGCCCTTGACTTTTTGTGGGGGCAGGCCTAGGGAGATTAGAGTATCGGTCGA | 3.39 log2 normalized intensity |
| AGCTCGCTCAGCTGGTTGCCCCTTTGACCCGCCTAGGGAGATTAGAGTATCGGTCGA | 8.48 log2 normalized intensity |
| CTGAGACAACACTCAGGATACCTAAGCCCCGCCTAGGGAGATTAGAGTATCGGTCGA | 1.33 log2 normalized intensity |
| TAGGTATGCCCCATGGTAAGAACTACAGTTGCCTAGGGAGATTAGAGTATCGGTCGA | 1.21 log2 normalized intensity |
| GGGGACCTTTGGCCTTTACCTGTTACTTATGCCTAGGGAGATTAGAGTATCGGTCGA | 4.06 log2 normalized intensity |
| GTGAGTGGACTTTGGTCCTGGTCAGACTTGGCCTAGGGAGATTAGAGTATCGGTCGA | 6.78 log2 normalized intensity |
| GTAACCTTTGCCCCCCAAGTTGAAGCCATCGCCTAGGGAGATTAGAGTATCGGTCGA | 5.74 log2 normalized intensity |
| GAGGGTGGGTTCAAAGGTCAGAAAAAGCTGGCCTAGGGAGATTAGAGTATCGGTCGA | 7.27 log2 normalized intensity |
| GGACCTGAGGCTTTTGAGTCAATAATGGACGCCTAGGGAGATTAGAGTATCGGTCGA | 1.38 log2 normalized intensity |
| CTCATGTGGTCCTAAGACTGACCTTTGATCGCCTAGGGAGATTAGAGTATCGGTCGA | 10.6 log2 normalized intensity |
| TTTGGAATTTGACCTCATTTGCTCCCAGTGGCCTAGGGAGATTAGAGTATCGGTCGA | 4.58 log2 normalized intensity |
| TCCTTCAGCGTGAACTTTGACATGAGAGAAGCCTAGGGAGATTAGAGTATCGGTCGA | 4.21 log2 normalized intensity |
| CCTCCAGCTACTCACTCTTCCCAAATAGGTGCCTAGGGAGATTAGAGTATCGGTCGA | -0.273 log2 normalized intensity |
| CCTCGAGGCAACCTTTGACCTGGTACTATGGCCTAGGGAGATTAGAGTATCGGTCGA | 6.8 log2 normalized intensity |

| Sequence | binding signal |
| --- | --- |
| CCTTTGGACTGTCCTTTGCTAGATTCTTTCGCCTAGGGAGATTAGAGTATCGGTCGA | 2.13 log2 normalized intensity |
| GCCAGAACTGAGCCCTGGTTTATCTGTTGTGCCTAGGGAGATTAGAGTATCGGTCGA | 0.861 log2 normalized intensity |
| TGGCTAAGACAGGGGCTATTTCTGACCTTTGCCTAGGGAGATTAGAGTATCGGTCGA | 7.32 log2 normalized intensity |
| CAGGGAGCCCTTATATCCACATGGGTCCAAGCCTAGGGAGATTAGAGTATCGGTCGA | 3.03 log2 normalized intensity |
| AATTCTTAAGCCAAAGTCCAAGTTGGTGAGGCCTAGGGAGATTAGAGTATCGGTCGA | 3.81 log2 normalized intensity |
| ATCTCATCCTGTGACCAAGAATGTCTAACCGCCTAGGGAGATTAGAGTATCGGTCGA | -0.428 log2 normalized intensity |
| ATTCCAGTGTTTCAAAGGAGTGTCTTTCTCGCCTAGGGAGATTAGAGTATCGGTCGA | 1.51 log2 normalized intensity |
| TAAGTGTGGGTTTAAGTAAGCCCCCTTCCCGCCTAGGGAGATTAGAGTATCGGTCGA | 4.85 log2 normalized intensity |
| TGCCCTTTGCCTGGTGATCTTTGTTAGACCGCCTAGGGAGATTAGAGTATCGGTCGA | 3.02 log2 normalized intensity |
| AGTGTGGGGTGACTGACTTAACCCTTGCCTGCCTAGGGAGATTAGAGTATCGGTCGA | 2.27 log2 normalized intensity |
| ATGCCAGATGACCTTTGCCCTTGACTTTTTGCCTAGGGAGATTAGAGTATCGGTCGA | 9.28 log2 normalized intensity |
| TTTGCCAAAGCATAGCAAGAGTGACCTTTGGCCTAGGGAGATTAGAGTATCGGTCGA | 7.18 log2 normalized intensity |
| ATGCAAAGCCCTGGCTGACCTTTAGCCTGGGCCTAGGGAGATTAGAGTATCGGTCGA | 7.69 log2 normalized intensity |
| TTGACCTTCGAACCCTTGCCATTTACATCAGCCTAGGGAGATTAGAGTATCGGTCGA | 6.21 log2 normalized intensity |
| GGGTCCTGGCAGCACCTGAAGAATTTGGACGCCTAGGGAGATTAGAGTATCGGTCGA | 1.76 log2 normalized intensity |
| ATCACTGAAGCGACCCCTCGAGGCAACCTTGCCTAGGGAGATTAGAGTATCGGTCGA | 1.75 log2 normalized intensity |
| CTTCCCAGCTGCTGGTCAAAGGGCATTACTGCCTAGGGAGATTAGAGTATCGGTCGA | 5.83 log2 normalized intensity |
| GGAACCAAGAGCAGATTTGTTTGCTCTTTAGCCTAGGGAGATTAGAGTATCGGTCGA | 0.915 log2 normalized intensity |
| GGGGAAATGACCTTTGTCCAGCTGTGCCGAGCCTAGGGAGATTAGAGTATCGGTCGA | 7.01 log2 normalized intensity |
| GAACAGGTCAAAGGTCAGTTTCTTTAAGACGCCTAGGGAGATTAGAGTATCGGTCGA | 7.63 log2 normalized intensity |
| CCTGGTCAAAGTCAACTCCTCCAAGCCACCGCCTAGGGAGATTAGAGTATCGGTCGA | 0.614 log2 normalized intensity |
| CAAAAGTTCAAACTTTATTTGATGATGAAGGCCTAGGGAGATTAGAGTATCGGTCGA | 0.503 log2 normalized intensity |
| AAGTGACCCTGGTCTTTGCCCTTTCCTAGAGCCTAGGGAGATTAGAGTATCGGTCGA | 3.98 log2 normalized intensity |
| TTTTAATTAGAACTGTAATTGAGTAACCAGGCCTAGGGAGATTAGAGTATCGGTCGA | 0.406 log2 normalized intensity |
| CTGGACTATGCCTTGAACTTTAAGGCACCTGCCTAGGGAGATTAGAGTATCGGTCGA | 1.67 log2 normalized intensity |
| AGGCCAAACAAAAATATGGACTTTGGAATTGCCTAGGGAGATTAGAGTATCGGTCGA | 8.4 log2 normalized intensity |
| CTGCTTTTATGACCTTTGACTGCAGAAGATGCCTAGGGAGATTAGAGTATCGGTCGA | 6.33 log2 normalized intensity |

Source: article PMC10726135, “HNF4α isoforms regulate the circadian balance between carbohydrate and lipid metabolism in the liver”
